# Assay results from publication PMC7862700, “An all-to-all approach to the identification of sequence-specific readers for epigenetic DNA modifications on cytosine”.
# What was measured:
# Test in all cases: DAPPL (digital affinity profiling via proximity ligation, sequencing); 10 mM Tris-HCl pH 7.5, 50 mM NaCl, 1 mM DTT, 4% glycerol, room temperature, 30 min; GST-TFs on glutathione beads, 16-mer random dsDNA library, 0.1% formaldehyde crosslink after washing; high values mean tight binding
# Details in all cases: protein: recombinant; tags: N-terminal GST; dsDNA, one strand shown
# [1] = target: T1, ELK4 (Homo sapiens, UniProt P28324-2 1-405)
# T1 sequence: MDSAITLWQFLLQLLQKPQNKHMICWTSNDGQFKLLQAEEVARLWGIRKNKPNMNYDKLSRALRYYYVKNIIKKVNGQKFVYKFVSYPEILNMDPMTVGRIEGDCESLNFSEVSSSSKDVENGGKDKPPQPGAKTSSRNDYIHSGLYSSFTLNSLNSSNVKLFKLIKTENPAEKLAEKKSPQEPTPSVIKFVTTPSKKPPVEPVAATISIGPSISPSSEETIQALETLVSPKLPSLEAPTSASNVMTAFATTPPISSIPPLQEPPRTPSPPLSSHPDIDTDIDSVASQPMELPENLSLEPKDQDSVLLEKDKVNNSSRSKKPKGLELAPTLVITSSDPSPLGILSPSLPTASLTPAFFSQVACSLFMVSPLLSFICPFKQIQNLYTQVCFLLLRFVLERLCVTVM
# Procedure, shortened: (§1)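 A tag-only sample was pooled with DNA-barcoded human transcription factors that had been expressed in yeast as GST fusions and captured on glutathione beads. The pools were incubated for 30 min at room temperature with 200 nmole of a random double-stranded 16-mer DNA library in Tris/NaCl/DTT/glycerol buffer, then washed, crosslinked with 0.1% formaldehyde, proximity-ligated (BsaI/T4 ligase, 1 h, 37 °C), PCR-amplified and sequenced on an Illumina NextSeq500. Binding signal is each hexamer's read frequency for a factor divided by its frequency for the tag-only sample.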
# [2] = target: ELF4 (Homo sapiens, UniProt Q99607 1-663)
# Sequence of ELF4 (Q99607 whole entry): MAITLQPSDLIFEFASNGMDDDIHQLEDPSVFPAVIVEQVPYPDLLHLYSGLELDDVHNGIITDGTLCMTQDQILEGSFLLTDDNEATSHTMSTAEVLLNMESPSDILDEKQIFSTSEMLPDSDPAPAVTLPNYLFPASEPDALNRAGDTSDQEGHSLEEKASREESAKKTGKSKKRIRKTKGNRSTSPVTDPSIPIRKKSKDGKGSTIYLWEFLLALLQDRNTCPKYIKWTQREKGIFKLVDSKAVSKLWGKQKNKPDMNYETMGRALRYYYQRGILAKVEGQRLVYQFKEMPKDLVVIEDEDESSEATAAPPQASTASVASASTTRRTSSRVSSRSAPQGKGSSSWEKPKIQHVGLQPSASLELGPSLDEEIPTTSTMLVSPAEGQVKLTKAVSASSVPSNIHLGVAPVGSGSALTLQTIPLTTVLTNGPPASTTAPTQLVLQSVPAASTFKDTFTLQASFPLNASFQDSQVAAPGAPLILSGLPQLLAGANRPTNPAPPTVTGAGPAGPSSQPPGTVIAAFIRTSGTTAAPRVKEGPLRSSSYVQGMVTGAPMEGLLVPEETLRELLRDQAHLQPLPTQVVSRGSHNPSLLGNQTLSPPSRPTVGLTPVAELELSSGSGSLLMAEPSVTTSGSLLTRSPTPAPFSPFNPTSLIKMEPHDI
# Procedure, shortened: as §1
# [3] = target: ETV1 (Homo sapiens, UniProt P50549 1-477)
# Sequence of ETV1 (P50549 whole entry): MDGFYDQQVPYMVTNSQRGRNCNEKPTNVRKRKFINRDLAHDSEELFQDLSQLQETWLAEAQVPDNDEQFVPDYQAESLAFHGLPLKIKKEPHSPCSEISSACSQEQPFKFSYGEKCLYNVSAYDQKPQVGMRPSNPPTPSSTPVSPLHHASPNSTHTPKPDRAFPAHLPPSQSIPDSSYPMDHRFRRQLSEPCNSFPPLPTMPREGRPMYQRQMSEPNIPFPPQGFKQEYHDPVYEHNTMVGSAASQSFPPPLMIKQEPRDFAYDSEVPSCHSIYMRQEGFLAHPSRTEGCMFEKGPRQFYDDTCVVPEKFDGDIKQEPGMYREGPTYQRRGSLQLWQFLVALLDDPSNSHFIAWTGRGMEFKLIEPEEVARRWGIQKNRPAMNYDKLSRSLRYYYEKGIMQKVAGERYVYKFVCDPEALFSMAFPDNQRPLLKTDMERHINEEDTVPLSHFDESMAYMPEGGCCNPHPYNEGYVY
# Procedure, shortened: as §1
# [4] = target: T2, FEV (Homo sapiens, UniProt Q99581 1-238)
# T2 sequence: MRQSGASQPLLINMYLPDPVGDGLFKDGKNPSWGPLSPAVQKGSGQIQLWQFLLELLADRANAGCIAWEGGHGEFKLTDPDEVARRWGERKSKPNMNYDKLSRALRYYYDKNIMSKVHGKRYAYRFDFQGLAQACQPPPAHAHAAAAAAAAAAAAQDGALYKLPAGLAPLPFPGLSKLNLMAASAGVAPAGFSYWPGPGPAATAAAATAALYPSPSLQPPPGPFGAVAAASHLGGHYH
# Procedure, shortened: as §1
# [5] = target: T3, ELK1 (Homo sapiens, UniProt P19419 1-428)
# T3 sequence: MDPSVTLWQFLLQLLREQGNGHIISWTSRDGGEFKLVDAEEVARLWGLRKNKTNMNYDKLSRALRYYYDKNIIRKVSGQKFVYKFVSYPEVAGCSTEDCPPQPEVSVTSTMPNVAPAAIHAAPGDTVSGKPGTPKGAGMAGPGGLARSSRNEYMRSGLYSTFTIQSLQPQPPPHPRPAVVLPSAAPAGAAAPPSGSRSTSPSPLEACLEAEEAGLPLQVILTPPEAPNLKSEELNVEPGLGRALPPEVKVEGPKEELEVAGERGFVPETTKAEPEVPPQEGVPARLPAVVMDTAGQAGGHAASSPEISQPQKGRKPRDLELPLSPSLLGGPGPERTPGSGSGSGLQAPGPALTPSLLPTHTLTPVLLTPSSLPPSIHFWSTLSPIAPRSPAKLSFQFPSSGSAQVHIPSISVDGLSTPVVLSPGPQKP
# Procedure, shortened: as §1
# [6] = target: T4, GABPA (Homo sapiens, UniProt Q06546 1-454)
# T4 sequence: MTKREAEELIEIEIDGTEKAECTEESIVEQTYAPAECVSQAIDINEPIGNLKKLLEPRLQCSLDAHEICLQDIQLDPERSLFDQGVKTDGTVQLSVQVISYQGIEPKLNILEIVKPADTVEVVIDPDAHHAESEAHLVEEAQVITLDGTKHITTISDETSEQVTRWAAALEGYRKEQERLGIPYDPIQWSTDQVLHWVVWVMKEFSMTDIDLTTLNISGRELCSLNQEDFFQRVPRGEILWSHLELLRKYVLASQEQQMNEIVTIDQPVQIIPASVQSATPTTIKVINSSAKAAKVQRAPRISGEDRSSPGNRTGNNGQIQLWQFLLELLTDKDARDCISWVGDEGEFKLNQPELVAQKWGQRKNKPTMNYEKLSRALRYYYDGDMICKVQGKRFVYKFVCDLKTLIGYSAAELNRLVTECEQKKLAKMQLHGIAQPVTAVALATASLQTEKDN
# Procedure, shortened: as §1
# [7] = target: ELF1 (Homo sapiens, UniProt P32519 1-619)
# Sequence of ELF1 (P32519 whole entry): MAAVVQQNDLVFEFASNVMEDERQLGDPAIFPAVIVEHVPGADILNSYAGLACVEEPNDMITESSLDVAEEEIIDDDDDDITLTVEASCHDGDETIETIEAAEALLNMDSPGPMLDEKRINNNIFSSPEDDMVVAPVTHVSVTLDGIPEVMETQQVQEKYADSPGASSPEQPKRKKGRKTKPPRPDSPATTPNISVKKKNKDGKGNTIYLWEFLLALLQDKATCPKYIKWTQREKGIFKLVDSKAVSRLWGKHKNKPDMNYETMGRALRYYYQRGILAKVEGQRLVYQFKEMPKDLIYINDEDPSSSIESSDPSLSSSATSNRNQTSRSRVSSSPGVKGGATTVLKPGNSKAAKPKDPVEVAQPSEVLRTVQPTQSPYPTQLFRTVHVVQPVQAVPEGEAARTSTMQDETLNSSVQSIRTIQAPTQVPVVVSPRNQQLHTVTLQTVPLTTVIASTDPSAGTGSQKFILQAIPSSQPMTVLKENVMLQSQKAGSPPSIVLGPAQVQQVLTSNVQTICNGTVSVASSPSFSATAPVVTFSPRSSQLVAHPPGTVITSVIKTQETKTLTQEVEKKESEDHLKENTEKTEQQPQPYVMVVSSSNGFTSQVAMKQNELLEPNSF
# Procedure, shortened: as §1
# [8] = target: T5, EHF (Homo sapiens, UniProt Q9NZC4 1-300)
# T5 sequence: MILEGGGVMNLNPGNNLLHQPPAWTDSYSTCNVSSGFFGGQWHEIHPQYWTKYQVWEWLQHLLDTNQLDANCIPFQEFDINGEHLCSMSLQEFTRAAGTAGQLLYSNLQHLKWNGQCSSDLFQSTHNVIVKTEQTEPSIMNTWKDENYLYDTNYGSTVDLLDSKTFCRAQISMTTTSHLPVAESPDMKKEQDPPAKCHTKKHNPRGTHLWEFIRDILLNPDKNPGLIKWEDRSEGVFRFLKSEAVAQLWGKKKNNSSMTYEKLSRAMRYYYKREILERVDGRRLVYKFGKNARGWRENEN
# Procedure, shortened: as §1
# [9] = target: T6, ERF (Homo sapiens, UniProt P50548 1-548)
# T6 sequence: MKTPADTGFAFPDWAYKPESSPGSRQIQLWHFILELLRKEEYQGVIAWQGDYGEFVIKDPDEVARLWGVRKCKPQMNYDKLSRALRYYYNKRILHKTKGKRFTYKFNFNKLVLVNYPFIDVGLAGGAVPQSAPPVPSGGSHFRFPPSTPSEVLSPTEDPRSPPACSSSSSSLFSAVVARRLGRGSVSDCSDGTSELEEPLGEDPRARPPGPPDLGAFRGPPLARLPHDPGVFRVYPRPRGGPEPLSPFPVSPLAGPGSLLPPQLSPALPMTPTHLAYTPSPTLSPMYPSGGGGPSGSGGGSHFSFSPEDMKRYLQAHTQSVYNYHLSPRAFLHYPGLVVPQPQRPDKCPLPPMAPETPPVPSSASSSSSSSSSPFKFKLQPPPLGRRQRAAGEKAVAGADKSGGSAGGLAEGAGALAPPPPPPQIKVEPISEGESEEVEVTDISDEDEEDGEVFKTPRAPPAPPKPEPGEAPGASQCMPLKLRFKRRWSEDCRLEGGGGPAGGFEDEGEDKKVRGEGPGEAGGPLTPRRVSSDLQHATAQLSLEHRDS
# Procedure, shortened: as §1
# [10] = target: T7, ETV3L (Homo sapiens, UniProt Q6ZN32 1-361)
# T7 sequence: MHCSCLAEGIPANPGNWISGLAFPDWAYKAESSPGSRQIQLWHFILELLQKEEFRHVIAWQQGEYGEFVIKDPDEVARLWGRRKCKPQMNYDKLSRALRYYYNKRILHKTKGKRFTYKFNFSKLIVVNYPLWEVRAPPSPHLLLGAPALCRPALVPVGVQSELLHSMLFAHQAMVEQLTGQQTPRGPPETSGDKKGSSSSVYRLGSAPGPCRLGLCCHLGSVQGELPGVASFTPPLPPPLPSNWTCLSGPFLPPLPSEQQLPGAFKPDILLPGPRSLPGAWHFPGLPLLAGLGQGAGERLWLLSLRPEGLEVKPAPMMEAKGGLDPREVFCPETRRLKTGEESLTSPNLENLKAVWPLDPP
# Procedure, shortened: as §1
# [11] = target: T8, ETS2 (Homo sapiens, UniProt P15036 1-469)
# T8 sequence: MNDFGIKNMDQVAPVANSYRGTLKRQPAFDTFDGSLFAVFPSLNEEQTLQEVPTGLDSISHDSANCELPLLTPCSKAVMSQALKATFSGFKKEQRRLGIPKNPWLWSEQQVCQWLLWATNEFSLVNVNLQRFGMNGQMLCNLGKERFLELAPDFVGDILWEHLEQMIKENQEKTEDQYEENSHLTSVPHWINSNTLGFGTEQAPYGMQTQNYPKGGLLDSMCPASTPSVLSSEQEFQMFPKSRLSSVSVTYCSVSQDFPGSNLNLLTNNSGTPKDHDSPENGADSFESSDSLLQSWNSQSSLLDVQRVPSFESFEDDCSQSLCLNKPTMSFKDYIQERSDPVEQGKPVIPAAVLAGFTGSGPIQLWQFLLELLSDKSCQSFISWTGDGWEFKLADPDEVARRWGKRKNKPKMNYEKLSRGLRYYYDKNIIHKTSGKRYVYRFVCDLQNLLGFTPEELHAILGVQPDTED
# Procedure, shortened: as §1
sequence,measurement,setting,value
GTGGTC,binding signal,[1],"1.06 fold enrichment (6-mer frequency, TF over GST control)"
CTGTGT,binding signal,[1],"1.04 fold enrichment (6-mer frequency, TF over GST control)"
GAGCTC,binding signal,[2],"1.02 fold enrichment (6-mer frequency, TF over GST control)"
same,binding signal,[1],"1.04 fold enrichment (6-mer frequency, TF over GST control)"
same,binding signal,[3],"1.05 fold enrichment (6-mer frequency, TF over GST control)"
GCCACC,binding signal,[4],"1.01 fold enrichment (6-mer frequency, TF over GST control)"
same,binding signal,[2],"1 fold enrichment (6-mer frequency, TF over GST control)"
same,binding signal,[1],"1.03 fold enrichment (6-mer frequency, TF over GST control)"
TCATTG,binding signal,[5],"1.01 fold enrichment (6-mer frequency, TF over GST control)"
same,binding signal,[6],"1 fold enrichment (6-mer frequency, TF over GST control)"
same,binding signal,[7],"1.03 fold enrichment (6-mer frequency, TF over GST control)"
same,binding signal,[8],"1.03 fold enrichment (6-mer frequency, TF over GST control)"
same,binding signal,[1],"1.07 fold enrichment (6-mer frequency, TF over GST control)"
same,binding signal,[9],"1.04 fold enrichment (6-mer frequency, TF over GST control)"
same,binding signal,[10],"1.04 fold enrichment (6-mer frequency, TF over GST control)"
same,binding signal,[11],"1 fold enrichment (6-mer frequency, TF over GST control)"
